Data on 17 molecules can be found in PubChem BioAssay (NCATS).

Values joined by “and” are separate entries in the source; they are usually repeats but may differ in a detail not shown here. Equal values may be shown once. Values without a mark were called inactive. Results filed as inconclusive are left out. Active and inactive are the calls of the source. Unless noted, calls follow the shape of the dose curve; as a rule, active = well fitted curve in either direction with a large enough effect (not every such curve was filed as active); inconclusive = small, poorly fitted or top-dose-only effect, or another doubt; inactive = flat fitted curve, though single readings scatter.

Assay [1] in a line: AP1 Signaling Pathway (AID 357).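 Also: ME-180 reporter cells stimulated with EGF at its EC50 level; % is scaled to controls: 0 for no effect and ±100 for the full control effect.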 A digest of the protocol: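 Read-out was the 460nm/530nm emission ratio (excitation 405nm) after CCF4 loading for 2.5 hours at room temperature. Cells carried an AP-1-driven beta-lactamase reporter, were stimulated with EC50 EGF plus compound for 5 hours, and AC50 values came from titrations.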
Assay [2] can be described thus: NFAT Signaling Pathway (AID 444).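 Also: carbachol stimulus at about its EC50 of 1 µM final; % is scaled to controls: 0 for no effect and ±100 for the full control effect.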 Conditions: Jurkat NFAT-bla M1, carbachol, beta-lactamase ratio, 5 h. A digest of the protocol: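 Jurkat cells carrying an NFAT-driven β-lactamase reporter and co-transfected muscarinic M1 receptor were treated with compound plus carbachol (1 uM final, an EC50 level) for 5 h at 37 °C. CCF4 loading followed for 1 h at RT; 460/530 nm ratio gave %activity.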

A short description of assay [3]: Stat Signaling Pathway (AID 446).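 Also: ME-180 cervical cancer cells given 40 pM IL-6 alongside compound; SIE-controlled beta-lactamase reporter measured as 460/530 nm FRET emission ratio; % is scaled to controls: 0 for no effect and ±100 for the full control effect.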 In outline: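 FRET read-out (405 nm excitation, 460/530 nm emission) of a beta-lactamase reporter under a STAT-inducible element in ME-180 cervical carcinoma cells. Cells with compound receive 40 pM IL-6 for 5 h. Values are normalised to AC90 stimulation and AC90 JAK-inhibitor controls.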
Assay [4] concerns the target Glucocorticoid receptor (Homo sapiens) (UniProt P04150). In words: GR-GFP Redistribution (AID 450;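 active = compounds whose dose series gives a full or clear partial fitted curve of increased nuclear translocation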; also: potency is read from the fitted curve at half-maximal effect). Conditions: U2OS GR-GFP nuclear translocation, laser cytometry, 2 h.
Assay [5] is described as follows: Cell Viability - BJ (AID 421; calls by dose curve;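 also: potency is read from the fitted curve at half-maximal effect; cells exposed to compound for 40 hours at 37 °C before readout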). The settings on record: BJ fibroblast viability, qHTS. In outline: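 Cytotoxicity as drop in intracellular ATP (CellTiter-Glo, 20 min RT) after 40 hr compound exposure of BJ fibroblasts at 37 °C. Titrations scaled between DMSO and 100 uM tamoxifen, Hill-fitted for AC50.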
Background: In qHTS, concentration-response curves come from the screen itself.

The nature of assay [6]: Cell Viability - Jurkat (AID 426;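 active = dose-dependent loss of cell ATP signal giving a full or clear fitted curve, ranked by lower potency value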;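 also: potency is read from the fitted curve at half-maximal effect; cells exposed to compound for 40 hours at 37 °C before ATP read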). Conditions: qHTS. A digest of the protocol: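 Cells of the human T-cell leukemia line Jurkat (E6-1) are seeded at 5000 per well, treated with compound across a concentration range for 40 hours at 37 °C, then lysed with CellTiter-Glo; luminescence reports ATP.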
A short description of assay [7]: Cell Viability - Hek293 (AID 427;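 active = compounds whose dose-response curve shows a full or clear partial loss of cell viability, called from curve shape rather than a numeric limit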;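 also: potency is read from the fitted curve at half-maximal effect; cells exposed to compound for 40 hours at 37 °C before reading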). Conditions: qHTS. A digest of the protocol:
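Luminescent ATP content (CellTiter-Glo, 20 min at room temperature) was measured after a 40 hr, 37 °C compound exposure of HEK293 cells. AC50 values came from Hill-equation fits of qHTS concentration-response data normalized to DMSO and 100 uM tamoxifen.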

Assay [8] in a line: Cell Viability - HepG2 (AID 433; calls by dose curve;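 also: potency is read from the fitted curve at half-maximal effect; potency for ATP loss meaning cytotoxicity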). Conditions: qHTS. In outline: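 ATP luminescence (CellTiter-Glo) after 40 h compound exposure, 37 °C, HepG2, 1500 cells/well, complete medium. Normalized: DMSO = basal, 100 uM tamoxifen = 100% inhibition. AC50 via standard Hill equation.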
The nature of assay [9]: Cell Viability - MRC5 (AID 434; calls by dose curve;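 also: potency is read from the fitted curve at half-maximal effect; potency reflects cytotoxicity seen as loss of intracellular ATP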). The settings on record: MRC5 lung fibroblast viability, qHTS. In outline:
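Decrease in intracellular ATP, quantified by luciferase light output, reflects compound toxicity toward MRC5 cells exposed for 40 hr in complete culture medium. Concentration-response curves, scaled between DMSO and 100 uM tamoxifen, gave AC50 values.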

The nature of assay [10]: Cell Viability - SK-N-SH (AID 435; calls by dose curve; also: potency is read from the fitted curve at half-maximal effect). Conditions: SK-N-SH neuroblastoma cell viability qHTS. In outline: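 CellTiter-Glo ATP luminescence, 20 min RT read; cells pre-plated 5 hr, compound 40 hr at 37 °C, 1500 cells/well, complete medium. Normalized DMSO = 0, 100 uM tamoxifen = 100% inhibition; Hill-fit AC50.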
Assay [11] concerns the target Mitogen-activated protein kinase 10 (Mus musculus) (UniProt Q61831). Nature of the assay: JNK3 AlphaScreen Assay (AID 530).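 Also: kinase came from lysate of stimulated human HepG2 cells; signal reports phosphorylation of biotinylated GST-cJun 1-79 at Ser73 with 10 µM ATP; % is scaled to controls: 0 for no effect and ±100 for the full control effect.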 In outline:
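Phosphorylation of biotinylated GST-cJun(1-79) at Ser73 is measured by AlphaScreen proximity luminescence. Enzyme is JNK3 in HepG2 lysates activated with interleukin-1beta and tumor necrosis factor alpha; ATP is 10 uM final.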
(Bead proximity is the source of the signal in Alpha formats.)

A short description of assay [12]: Cell Viability - N2a (AID 540; active = well fitted curve in the direction sought with a large enough effect; an effect the other way counts as inactive or inconclusive;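 also: plate controls were DMSO alone for no effect and tamoxifen control for full effect; nearly all actives have a fitted effect of over 45% in size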). In outline: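 Cytotoxicity was scored as loss of cellular ATP in N2a cells, a mouse neuroblastoma line. Compounds are applied in a qHTS concentration series for 40 hr at 37 °C.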
Assay [13] in a line: Cell Viability - NIH 3T3 (AID 541; active = well fitted curve in the direction sought with a large enough effect; an effect the other way counts as inactive or inconclusive;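 also: plate controls were DMSO alone for no effect and tamoxifen positive control for full effect; nearly all actives have a fitted effect of over 25% in size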). The settings on record: NIH 3T3 cell viability, qHTS; activity change, negative = cytotoxicity: at 92.2 µM (top of the series). A digest of the protocol: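 Cells seeded at 1000/well, rested 5 hr at 37 °C, then dosed and incubated 40 hr at 37 °C. CellTiter-Glo added, 20 min room temperature, luminescence read. AC50 by Hill fit.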
The nature of assay [14]: Cell Viability - HUV-EC-C (AID 542; active = well fitted curve in the direction sought with a large enough effect; an effect the other way counts as inactive or inconclusive; also: % is scaled to controls: 0 for no effect and ±100 for the full control effect; nearly all actives have a fitted effect of over 35% in size). In outline:
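Cells were seeded at 1000 per well and incubated 5 hr at 37 °C before compound addition. After 40 hr at 37 °C, CellTiter-Glo reagent was added for 20 min and luminescence read. AC50 values came from Hill-equation modelling.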

Assay [15] in a line: Cell Viability - SH-SY5Y (AID 544; active = well fitted curve in the direction sought with a large enough effect; an effect the other way counts as inactive or inconclusive;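 also: 0% = DMSO alone and -100% = 100 µM tamoxifen; nearly all actives have a fitted effect of over 55% in size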). The settings on record: SH-SY5Y neuroblastoma cell viability; viability change, negative = cytotoxic: at 92.2 µM (top of the series). In outline:
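Cells were plated at 1500 per well and allowed 5 hr at 37 °C. Compounds were added across a concentration range and incubated 40 hr at 37 °C. CellTiter-Glo was added for 20 min at room temperature before luminescence reading.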

Assay [16] can be described thus: Cell Viability - Renal Proximal Tubule (AID 545; active = well fitted curve in the direction sought with a large enough effect; an effect the other way counts as inactive or inconclusive;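 also: 0% = DMSO only and -100% = 100 µM tamoxifen; nearly all actives have a fitted effect of over 40% in size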). A digest of the protocol:
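Rat kidney proximal tubule cells, freshly isolated; 1000 cells/well, 5 hr settle, compound 40 hr 37 °C. CellTiter-Glo 20 min RT, luminescence read. AC50 by standard Hill fit.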

In assay [17] the target is Cytochrome P450 1A2 (Homo sapiens) (UniProt P05177). Nature of the assay: p450-cyp1a2 (AID 410; calls by dose curve; also: potency is read from the fitted curve at half-maximal effect;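 as to activity change, negative = inhibition: -100% = full effect of reference inhibitor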). In outline:
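O-Demethylation of luciferin 6' methyl ether by human CYP1A2 is monitored as luciferase luminescence. Substrate sits at Km (100uM); enzyme is 20nM. Values are scaled to 57 uM furafylline as maximal inhibition.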

The target of assay [18] is Glucocorticoid receptor (Homo sapiens) (UniProt P04150). In words: GR-EFC Redistribution (AID 451; calls by dose curve; also: potency is read from the fitted curve at half-maximal effect). Conditions: CHO-K1 GR-EFC translocation, beta-gal luminescence, 2 h. In outline: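 CHO-K1 cells stably expressing nuclear-localized β-gal enzyme acceptor and GR fused C-terminally to the enzyme donor fragment; ligand-driven nuclear translocation restores β-gal by complementation. Compounds titrated up to 46 uM final, 2 h at 37 °C; luminescence read.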

Assay [19] has as its target Lysosomal acid glucosylceramidase (Homo sapiens) (UniProt P04062). In words: Glucocerebrosidase-p2 (AID 348; in the data active = potency below about 10 µM; also: potency is read from the fitted curve at half-maximal effect). Conditions: purified GBA, blue fluorogenic substrate, 40 min. In outline: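 Normal human glucocerebrosidase (0.2 nM) with blue fluorogenic substrate (80 uM final) in citrate/phosphate pH 5.9 with 10mM sodium taurocholate, 0.01% tween-20; 40 min RT, NaOH/glycine stop; fluorescence Ex 365/Em 440; AC50 from a titration from 0.6 nM upwards.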

Where [20] appears, read: at 17.2 µM (top of the series) unless noted.

Chain of Cytochrome P450 1A2 (Homo sapiens) (P05177 whole entry, looked up): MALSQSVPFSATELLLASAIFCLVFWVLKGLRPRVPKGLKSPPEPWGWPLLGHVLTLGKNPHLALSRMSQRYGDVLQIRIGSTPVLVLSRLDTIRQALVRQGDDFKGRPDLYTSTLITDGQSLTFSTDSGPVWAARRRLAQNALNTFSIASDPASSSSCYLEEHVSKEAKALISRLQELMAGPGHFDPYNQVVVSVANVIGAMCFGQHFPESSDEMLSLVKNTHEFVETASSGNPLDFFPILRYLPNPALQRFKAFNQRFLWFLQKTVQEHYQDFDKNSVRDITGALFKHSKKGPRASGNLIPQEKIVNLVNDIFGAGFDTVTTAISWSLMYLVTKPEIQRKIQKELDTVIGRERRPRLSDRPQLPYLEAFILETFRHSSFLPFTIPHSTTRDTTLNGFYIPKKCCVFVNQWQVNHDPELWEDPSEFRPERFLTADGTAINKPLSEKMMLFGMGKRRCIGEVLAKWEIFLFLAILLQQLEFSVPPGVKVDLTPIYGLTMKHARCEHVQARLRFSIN
Chain of Glucocorticoid receptor (Homo sapiens) (P04150 whole entry, looked up, the tested form may be a part): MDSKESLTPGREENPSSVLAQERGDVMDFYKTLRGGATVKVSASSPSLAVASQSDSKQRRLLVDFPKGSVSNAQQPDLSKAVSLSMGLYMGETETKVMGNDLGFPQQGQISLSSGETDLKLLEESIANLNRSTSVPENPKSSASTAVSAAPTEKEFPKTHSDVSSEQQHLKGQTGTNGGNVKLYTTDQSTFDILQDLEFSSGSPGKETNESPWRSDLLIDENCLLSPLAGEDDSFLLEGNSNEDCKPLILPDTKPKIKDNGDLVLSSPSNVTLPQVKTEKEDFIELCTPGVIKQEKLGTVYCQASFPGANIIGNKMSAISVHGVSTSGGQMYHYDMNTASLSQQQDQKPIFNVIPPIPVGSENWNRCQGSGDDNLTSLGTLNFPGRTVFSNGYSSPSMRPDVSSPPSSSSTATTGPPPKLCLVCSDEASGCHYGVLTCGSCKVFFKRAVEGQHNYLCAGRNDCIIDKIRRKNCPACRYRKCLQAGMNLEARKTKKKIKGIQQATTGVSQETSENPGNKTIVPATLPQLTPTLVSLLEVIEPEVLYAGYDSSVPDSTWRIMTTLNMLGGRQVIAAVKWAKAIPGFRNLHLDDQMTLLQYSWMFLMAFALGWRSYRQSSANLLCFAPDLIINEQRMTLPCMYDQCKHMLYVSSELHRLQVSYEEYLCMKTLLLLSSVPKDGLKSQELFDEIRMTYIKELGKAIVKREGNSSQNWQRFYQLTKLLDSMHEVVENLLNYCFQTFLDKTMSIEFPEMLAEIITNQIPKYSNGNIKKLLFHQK
Chain of Lysosomal acid glucosylceramidase (Homo sapiens) (P04062 whole entry, looked up): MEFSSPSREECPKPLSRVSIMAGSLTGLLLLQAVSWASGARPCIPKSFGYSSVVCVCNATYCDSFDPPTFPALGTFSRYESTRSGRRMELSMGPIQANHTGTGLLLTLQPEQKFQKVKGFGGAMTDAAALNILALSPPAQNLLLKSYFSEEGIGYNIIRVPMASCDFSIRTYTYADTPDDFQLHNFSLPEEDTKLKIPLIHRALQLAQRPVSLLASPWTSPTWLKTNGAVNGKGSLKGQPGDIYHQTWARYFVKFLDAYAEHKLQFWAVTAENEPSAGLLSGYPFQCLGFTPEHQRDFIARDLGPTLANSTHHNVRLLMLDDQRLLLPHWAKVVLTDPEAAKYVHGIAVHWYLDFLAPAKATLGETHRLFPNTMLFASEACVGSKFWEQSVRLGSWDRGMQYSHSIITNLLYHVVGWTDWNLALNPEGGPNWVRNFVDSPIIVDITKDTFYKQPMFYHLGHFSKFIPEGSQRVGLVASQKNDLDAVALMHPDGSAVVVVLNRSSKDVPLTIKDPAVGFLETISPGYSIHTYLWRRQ

As for `CC(=O)O[C@]1(C(C)=O)CC[C@H]2[C@@H]3C=C(C)C4=CC(=O)CC[C@]4(C)[C@H]3CC[C@@]21C`, the outcome in assay [1] and in assay [3] was inactive. Also, the activity change, negative = inhibition in [2] (setting [20]) is -25.3%. The Potency in assay [4] was 0.00185 µM (active).

Take `CCOc1ccc(NC(C)=O)cc1`: the molecule was called inactive in assay [1], in assay [14] and in [16]. For the same molecule, the Potency in assay [5], in [6], in assay [7], in assay [8], in assay [9] and in assay [10] was above 92 µM in each case. In addition, in assay [4], the Potency is above 20.6 µM. The activity change, negative = inhibition in assay [2] (setting [20]) was 3.42%. Further, the Potency entry in [11] and in assay [12] was “inactive” in each case. In addition, the activity change, negative = cytotoxicity in assay [13] was -21.8%. The viability change, negative = cytotoxic in [15] is -11.1%.

Take `Cc1cc(-c2ccccc2)nnc1NCCN1CCOCC1`: the result in assay [1] was inactive. The Potency in assay [17] was 10 µM (active). The activity change, negative = inhibition in [2] (setting [20]) was -10.7% and -25.7%. Besides, in assay [11], the Potency entry is “inactive”.

As for `CC(=O)OCC(=O)[C@H]1CC[C@H]2[C@@H]3CCC4=CC(=O)CC[C@]4(C)[C@H]3CC[C@]12C`, the outcome in [1] was inactive.

Consider `CCN(CC)CCNc1ccc(CO)c2sc3ccccc3c(=O)c12`, for which the molecule was called inactive in [1]. Also, the Potency is 0.126 µM (active) in [17] and above 20.6 µM in [4]. Further, in [2] (setting [20]), the activity change, negative = inhibition was -29.8%. Besides, in assay [11], the Potency result was “inactive”.

`COc1cc(N)c(Cl)cc1C(=O)NC1CCN(Cc2ccccc2)CC1`: the call in assay [1] was inactive. For the same molecule, the values for the Potency in assay [17] and in assay [4] were 12.6 µM (active) and above 20.6 µM, respectively. Moreover, the activity change, negative = inhibition in [2] (setting [20]) was -14.7%. In addition, the Potency result in assay [11] was “inactive”.

As to `NS(=O)(=O)Cc1noc2ccccc12`, in assay [1], the call was inactive. For the same molecule, the Potency entry in assay [17] and in [11] was “inactive” in each case. For the same molecule, in assay [2] (setting [20]), the activity change, negative = inhibition is -5.42% [at 38 µM]. Besides, the Potency in assay [4] and in assay [18] was above 46 µM in each case.

For `O=C1C(CCS(=O)c2ccccc2)C(=O)N(c2ccccc2)N1c1ccccc1` (stereo not given), the result in [1] was inactive. The Potency result in assay [17] and in [11] was “inactive” each time. Further, the activity change, negative = inhibition in [2] (setting [20]) was -0.885% and -5.88%. For the same molecule, the Potency in assay [4] was above 20.6 µM.

For the molecule `COc1ccc(C(Cl)=C(c2ccc(OC)cc2)c2ccc(OC)cc2)cc1`, the result in [1], in assay [3], in assay [14] and in [16] was inactive. Further, the Potency result in assay [17], in assay [11] and in assay [12] was “inactive” each time. Moreover, the Potency was above 92 µM in [5]; above 92 µM in [7]; above 92 µM in assay [8]; above 92 µM in [9]; above 92 µM in [10]; above 20.6 µM in assay [4]. For the same molecule, the activity change, negative = cytotoxicity in assay [13] was -7.28%. For the same molecule, the viability change, negative = cytotoxic in [15] was -10.7%.

As for `Nc1ccc(S(=O)(=O)Nc2cnc3ccccc3n2)cc1`, the Potency in assay [19] was above 11.4 µM; in [4] it was > 20.6 µM and > 46 µM. Besides, the call in assay [1] was inactive. Further, the Potency result in [17] and in assay [11] was “inactive” in each case. Further, the activity change, negative = inhibition in assay [2] (at 7.69 µM (top of the series)) was -24.5%; in assay [2] (at 17.2 µM (top of the series)), -5.07%.

As to `CCN(CC)CCNC(=O)c1cc(Br)c(N)cc1OC`, the molecule was classed as inactive in [1]. Further, in assay [17], the Potency is 10 µM (active). In addition, in assay [11], the Potency entry is “inactive”.

Turning to `CC(C)(C)NC[C@H](O)COc1cccc2c1CCCC2=O`, the molecule was classed as inactive in [1]. Also, the Potency entry in assay [17] and in assay [11] was “inactive” throughout. Moreover, the activity change, negative = inhibition in [2] (setting [20]) was -6.3% and -2.31%. The Potency in assay [4] was above 20.6 µM.

With `NS(=O)(=O)c1cc(C(=O)O)cc(N2CCCC2)c1Oc1ccccc1`, in [1], the outcome was inactive. Moreover, the Potency result in assay [17] and in [11] was “inactive” in each case. For the same molecule, the activity change, negative = inhibition in [2] (setting [20]) is -7.88%. The Potency in assay [4] is 2.81 µM (active).

Take `NC(N)=NCc1cccc(I)c1`: the molecule was classed as inactive in assay [1] and in assay [3]. The Potency in assay [17] is 12.6 µM (active); in assay [4], above 46 µM. Further, the activity change, negative = inhibition in assay [2] (setting [20]) was -11.1% [at 38 µM]. The Potency entry in [11] is “inactive”.

In the case of `COc1cc(C(=O)NCc2ccc(OCCN(C)C)cc2)cc(OC)c1OC`, the outcome in assay [1] was inactive. Further, the Potency result in assay [17] and in [11] was “inactive” in each case. For the same molecule, the activity change, negative = inhibition in [2] (setting [20]) was -15.8%. Moreover, in assay [4], the Potency is above 20.6 µM.

As to `CC[N+](C)(CC)CCOC(=O)C(O)(c1ccccc1)C1CCCCC1` (stereo not given), the outcome in [1] and in [3] was inactive. In assay [2] (setting [20]), the activity change, negative = inhibition was -95.5% (active). Further, the Potency in assay [4] is above 20.6 µM.

`CCc1cc(Cl)c(OC)c(C(=O)NC[C@@H]2CCCN2CC)c1O`: the call in assay [1] and in assay [3] was inactive. For the same molecule, the Potency in assay [17] is 3.98 µM (active); in assay [4] it was above 20.6 µM. Moreover, the Potency result in [11] is “inactive”.
